Results: PubChem BioAssay
Active and inactive are the calls of the source.

Columns and labels:
Albumin (Bos taurus) = Albumin (Bos taurus) (UniProt P02769); test: compounds binding labelled BSA control protein – biochemical, small-molecule microarray, Alexa647 label, 635/667 nm fluorescence, artefact control for SMM control protein annotation, profiling panel (AID 1118); settings: BSA-A647 binding, fluorescence 635 nm, higher = more signal;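 also: score merges 667 nm emission intensity and signal-to-noise per printed compound spot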
Albumin (Bos taurus), sequence (P02769 whole entry, looked up): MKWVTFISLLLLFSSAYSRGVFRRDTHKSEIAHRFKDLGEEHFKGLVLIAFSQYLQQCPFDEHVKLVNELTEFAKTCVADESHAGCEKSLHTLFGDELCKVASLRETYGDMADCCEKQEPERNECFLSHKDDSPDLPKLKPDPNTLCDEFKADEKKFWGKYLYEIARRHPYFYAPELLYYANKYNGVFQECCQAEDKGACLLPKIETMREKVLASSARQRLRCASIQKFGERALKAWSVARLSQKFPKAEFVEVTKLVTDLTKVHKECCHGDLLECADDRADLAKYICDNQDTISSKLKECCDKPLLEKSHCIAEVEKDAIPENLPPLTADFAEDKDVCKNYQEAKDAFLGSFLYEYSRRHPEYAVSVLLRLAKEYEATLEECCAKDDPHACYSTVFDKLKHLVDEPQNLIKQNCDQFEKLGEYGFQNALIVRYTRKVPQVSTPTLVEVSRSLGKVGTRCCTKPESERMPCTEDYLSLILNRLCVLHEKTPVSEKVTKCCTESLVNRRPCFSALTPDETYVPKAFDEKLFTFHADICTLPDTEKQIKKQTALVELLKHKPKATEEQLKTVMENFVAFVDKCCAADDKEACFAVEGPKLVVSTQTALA

[1] = probe aXIP binding to arrayed compounds – biochemical, NeuroSMM set, 635/667 nm fluorescence, primary screen (AID 1119); settings: small-molecule microarray, higher = more signal, called active from +8 up or from −8 down;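 also: probe is the protein aXip251-270 applied at 1 µg/mL to compound-printed slides; binding of probe to printed compounds measured as 667 nm fluorescence plus signal to noise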
[2] = probe aNOTCH3 binding on compound microarray – biochemical, small-molecule microarray, 635/667 nm fluorescence, primary screen (AID 1120); settings: higher = more signal;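 also: probe is a biotin-tagged antibody raised against NOTCH3 rather than NOTCH3 protein; score merges spot fluorescence near 667 nm with spot signal to noise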
[3] = probe aNOTCH2 binding on compound microarray – biochemical, small-molecule microarray, 635/667 nm fluorescence, primary screen (AID 1121); settings: higher = more signal;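 also: score merges feature fluorescence read at 667 nm with its signal to noise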
[4] = biological target: Carbonic anhydrase 2 (Homo sapiens) (UniProt P00918); test: compounds binding carbonic anhydrase 2 – biochemical, small-molecule microarray, Alexa647-labelled CAII, profiling panel (AID 1122); settings: CAII-A647 binding fluorescence, higher = more signal
[5] = COS7 lysate on small-molecule microarray, probe aHis, 635 nm (AID 1123); settings: COS7 cell lysate, fluorescence, higher = more signal;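 also: z-score combines 667nm fluorescence intensity with signal-to-noise per printed compound spot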
[6] = probe aLAP1 signal on lysate-treated microarray – cell lysate, small-molecule microarray, COS7 lysate, primary screen (AID 1124); settings: probe aLAP1, fluorescence, higher = more signal;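 also: lysate comes from COS7 cells expressing LAP1 and is applied at 0.3 µg/mL; score merges spot fluorescence near 667 nm with signal-to-noise over triplicate slides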
Sam68 (KHDRBS1) = test: compounds binding KHDRBS1 protein – biochemical, small-molecule microarray, 635 nm fluorescence, primary screen (AID 1125); settings: higher = more signal;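 also: score merges 667 nm channel intensity with signal to noise over triplicate slides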
[7] = test system: Chordin-like protein 2 (CHRDL2); test: compounds binding chordin-like 2 – biochemical, small-molecule microarray, 635 nm fluorescence, primary screen (AID 1126); settings: fluorescence 635 nm, higher = more signal;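 also: printed compound slides probed with Chrdl2 protein at 4 µg/mL for 1 h at 4 C; score merges 667 nm emission intensity with signal to noise over three replicate slides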
[8] = biological target: Concanavalin-A (Canavalia ensiformis) (UniProt P02866); test: compounds binding concanavalin A lectin – biochemical, small-molecule microarray, Alexa647 label, 635 nm, artefact control for SMM control protein annotation, primary screen (AID 1127); settings: ConA-A647 binding fluorescence, higher = more signal;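 also: z combines 667 nm emission intensity with signal-to-noise across three replicate slides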
Concanavalin-A (Canavalia ensiformis), sequence (P02866 whole entry, looked up): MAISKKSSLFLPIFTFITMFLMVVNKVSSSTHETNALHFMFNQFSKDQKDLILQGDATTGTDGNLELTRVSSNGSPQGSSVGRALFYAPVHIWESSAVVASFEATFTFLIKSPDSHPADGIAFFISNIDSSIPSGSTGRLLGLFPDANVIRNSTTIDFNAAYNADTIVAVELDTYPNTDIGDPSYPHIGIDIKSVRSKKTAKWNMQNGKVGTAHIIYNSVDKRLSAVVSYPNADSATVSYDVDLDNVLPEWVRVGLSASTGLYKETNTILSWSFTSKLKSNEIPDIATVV

[9] = compounds binding Alexa647 anti-His antibody – biochemical, small-molecule microarray, 635 nm fluorescence, artefact control for SMM control protein annotation, primary screen (AID 1128); settings: higher = more signal;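 also: score merges feature fluorescence with signal-to-noise for each printed compound spot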
[10] = test system: Human papillomavirus type 1a E7 protein (residues 1-88); test: HPV1a E7 small-molecule binders, primary screen, biochemical, small-molecule microarray, residues 1-88, 635 nm (AID 1129); settings: small-molecule microarray binding, fluorescence 635 nm; higher = more signal
[11] = biological target: Focal adhesion kinase 1 (Homo sapiens) (UniProt Q05397); test: PTK2 protein binding on printed compound slides – biochemical, small-molecule microarray, 635/667 nm fluorescence, BSA, DTT, primary screen (AID 1130); settings: 635 nm fluorescence, higher = more signal;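 also: composite of spot emission at 667 nm and signal to noise over triplicate slides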
Focal adhesion kinase 1 (Homo sapiens), sequence (Q05397 whole entry, looked up): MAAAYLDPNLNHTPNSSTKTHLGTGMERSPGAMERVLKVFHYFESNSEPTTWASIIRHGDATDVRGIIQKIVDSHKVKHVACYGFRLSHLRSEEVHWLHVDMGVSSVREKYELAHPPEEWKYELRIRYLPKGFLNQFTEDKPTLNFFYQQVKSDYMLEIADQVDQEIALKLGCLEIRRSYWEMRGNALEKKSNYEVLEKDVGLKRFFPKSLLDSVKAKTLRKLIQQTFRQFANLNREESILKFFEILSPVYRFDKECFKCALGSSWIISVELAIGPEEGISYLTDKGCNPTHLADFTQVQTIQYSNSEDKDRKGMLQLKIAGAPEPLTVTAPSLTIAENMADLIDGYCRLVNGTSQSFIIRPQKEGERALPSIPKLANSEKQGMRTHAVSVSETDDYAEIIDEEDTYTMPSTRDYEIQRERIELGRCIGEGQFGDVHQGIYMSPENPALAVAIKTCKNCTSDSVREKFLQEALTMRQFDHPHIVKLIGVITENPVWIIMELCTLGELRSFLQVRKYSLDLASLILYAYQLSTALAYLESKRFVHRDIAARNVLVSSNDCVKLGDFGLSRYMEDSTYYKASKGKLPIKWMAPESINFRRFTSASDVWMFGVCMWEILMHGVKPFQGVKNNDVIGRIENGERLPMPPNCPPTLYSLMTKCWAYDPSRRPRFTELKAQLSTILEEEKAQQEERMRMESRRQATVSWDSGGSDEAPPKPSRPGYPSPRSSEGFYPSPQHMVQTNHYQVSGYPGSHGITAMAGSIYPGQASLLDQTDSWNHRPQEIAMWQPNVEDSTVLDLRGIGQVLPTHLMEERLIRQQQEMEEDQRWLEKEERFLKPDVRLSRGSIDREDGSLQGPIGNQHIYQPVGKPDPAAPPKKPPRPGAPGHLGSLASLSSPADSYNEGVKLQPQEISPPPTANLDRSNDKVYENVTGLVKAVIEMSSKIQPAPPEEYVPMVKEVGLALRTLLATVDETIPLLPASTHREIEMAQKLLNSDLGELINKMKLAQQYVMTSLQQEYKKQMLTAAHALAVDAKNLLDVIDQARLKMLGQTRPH

[12] = test system: Fibrinogen (Alexa647-labelled); test: Alexa647-fibrinogen binding to printed small molecules – biochemical, small-molecule microarray, 635/667 nm fluorescence, artefact control for SMM control-protein annotation, profiling panel (AID 1131); settings: fibrinogen-A647 binding fluorescence, higher = more signal;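 also: z-score merges 667 nm fluorescence with per-spot signal-to-noise over triplicate slides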
[13] = biological target: Follistatin (Homo sapiens) (UniProt P19883); test: FST protein binding to printed compounds – biochemical, small-molecule microarray, 635/667 nm fluorescence, primary screen (AID 1132); settings: 635 nm fluorescence, higher = more signal
Follistatin (Homo sapiens), sequence (P19883 whole entry, looked up): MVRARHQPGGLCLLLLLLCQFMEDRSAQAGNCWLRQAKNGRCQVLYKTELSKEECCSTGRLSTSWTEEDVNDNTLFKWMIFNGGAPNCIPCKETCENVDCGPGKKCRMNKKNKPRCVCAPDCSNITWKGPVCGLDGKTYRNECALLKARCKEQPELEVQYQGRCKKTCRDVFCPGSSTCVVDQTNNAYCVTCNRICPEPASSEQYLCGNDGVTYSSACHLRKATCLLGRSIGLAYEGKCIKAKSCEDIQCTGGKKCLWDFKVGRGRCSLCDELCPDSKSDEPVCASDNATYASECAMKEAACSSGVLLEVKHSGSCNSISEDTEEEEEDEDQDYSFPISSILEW

[14] = biological target: Fibroblast growth factor 2 (Homo sapiens) (UniProt P09038); test: basic fibroblast growth factor binding to printed compounds – biochemical, small-molecule microarray, 635/667 nm fluorescence, primary screen (AID 1133); settings: FGF2, fluorescence 635/667, higher = more signal
Fibroblast growth factor 2 (Homo sapiens), sequence (P09038 whole entry, looked up): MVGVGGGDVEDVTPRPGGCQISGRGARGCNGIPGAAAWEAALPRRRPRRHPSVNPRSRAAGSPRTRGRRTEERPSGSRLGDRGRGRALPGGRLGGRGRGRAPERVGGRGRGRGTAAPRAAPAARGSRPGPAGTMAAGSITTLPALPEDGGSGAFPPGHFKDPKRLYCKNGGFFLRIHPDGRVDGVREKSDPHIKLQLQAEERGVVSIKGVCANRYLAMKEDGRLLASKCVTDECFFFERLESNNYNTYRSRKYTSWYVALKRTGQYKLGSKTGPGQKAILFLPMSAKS

[15] = JC-1 mitochondrial potential readout, lung cancer cells – cell-based, A549, JC-1 fluorescence, basal, 24 h, 100 nL, profiling panel (AID 1138); settings: higher = more signal;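 also: A549 lung adenocarcinoma cells under basal conditions with no added stimulus; test concentration not given here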
Lefty1 = Lefty1 protein binding to printed compounds – biochemical, small-molecule microarray, 635/667 nm fluorescence, primary screen (AID 1139); settings: fluorescence 635/667, higher = more signal
[16] = test system: wheat germ agglutinin (Triticum aestivum), Alexa647-labelled; test: Alexa647-WGA lectin binding to printed small molecules – biochemical, small-molecule microarray, 635/667 nm fluorescence, artefact control for SMM control-protein annotation, profiling panel (AID 1140); settings: WGA-A647 binding, 635 nm fluorescence, higher = more signal;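 also: score merges 667 nm feature emission with signal to noise over triplicate slides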
[17] = biological target: Luciferin 4-monooxygenase (Photinus pyralis) (UniProt P08659); test: inhibition of purified Photinus pyralis luciferase – biochemical, luminescence, purified enzyme, 2006 set, primary screen (AID 1141); settings: purified firefly luciferase, SteadyGlo luminescence, 30 min; higher = more signal, called active from +8 up or from −8 down;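 also: cell-free assay with purified firefly luciferase at 100 ng per well in PBS; test concentration not given here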
Luciferin 4-monooxygenase (Photinus pyralis), sequence (P08659 whole entry, looked up): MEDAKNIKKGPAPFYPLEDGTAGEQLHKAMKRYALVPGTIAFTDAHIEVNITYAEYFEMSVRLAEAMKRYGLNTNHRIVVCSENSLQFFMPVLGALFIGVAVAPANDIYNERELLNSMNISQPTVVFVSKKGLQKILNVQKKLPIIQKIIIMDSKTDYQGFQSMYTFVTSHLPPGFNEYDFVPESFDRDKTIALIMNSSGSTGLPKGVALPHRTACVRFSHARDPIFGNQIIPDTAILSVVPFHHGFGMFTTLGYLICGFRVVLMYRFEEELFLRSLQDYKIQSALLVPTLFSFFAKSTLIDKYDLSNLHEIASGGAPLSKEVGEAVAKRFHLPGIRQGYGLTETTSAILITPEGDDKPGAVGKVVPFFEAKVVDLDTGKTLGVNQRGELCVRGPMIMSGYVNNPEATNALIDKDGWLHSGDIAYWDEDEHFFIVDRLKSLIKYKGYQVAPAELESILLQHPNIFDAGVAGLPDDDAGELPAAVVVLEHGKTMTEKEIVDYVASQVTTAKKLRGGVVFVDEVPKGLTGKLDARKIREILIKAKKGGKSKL

CCCC[C@@H](O)C1=C(C)Cn2c(=O)n(-c3ccccc3)c(=O)n2[C@H]1CO
composite z-score (Albumin (Bos taurus)): 0.138
composite Z-score [1]: -0.301 (inactive)
composite z-score [2]: -0.0647
composite z-score [3]: -0.219
composite z-score [4]: -0.313
composite z-score [5]: 0.332
composite z-score [6]: -0.0242
composite z-score (Sam68 (KHDRBS1)): -0.92
composite z-score [7]: 0.24
composite z-score [8]: -0.827
composite z-score [9]: -0.237
composite z-score [10]: -0.432
composite z-score [11]: -0.137
composite z-score [12]: -0.926
composite z-score [13]: -0.355
composite z-score [14]: 0.0632
z-score [15]: 2.01
composite z-score (Lefty1): 0.0378
composite z-score [16]: 0.502
z-score [17]: -1.32 (inactive)

[N-]=[N+]=Nc1ccccc1C[C@]1(C(=O)N2CCCCC2)N=C(c2ccc(OCCCO)cc2)O[C@H]1c1ccccc1
composite z-score (Albumin (Bos taurus)): 0.737
composite Z-score [1]: -0.399 (inactive)
composite z-score [2]: 0.196
composite z-score [3]: 0.179
composite z-score [4]: 0.708
composite z-score [5]: 1.52
composite z-score [6]: 0.121
composite z-score (Sam68 (KHDRBS1)): 1.31
composite z-score [7]: -0.249
composite z-score [8]: 1.18
composite z-score [9]: 2.69
composite z-score [10]: 1.2
composite z-score [11]: 0.307
composite z-score [12]: 0.934
composite z-score [13]: 1.26
composite z-score [14]: 1.38
z-score [15]: -0.0876
composite z-score (Lefty1): 0.225
composite z-score [16]: 1.22
z-score [17]: -1.99 (inactive)

C=CCNC(=O)[C@@H]1[C@H]2C(=O)O[C@H](c3ccccc3)[C@H](c3ccccc3)N2[C@H](c2ccc(OCCO)cc2)[C@@]12C(=O)Nc1ccc(C#CCNC(N)=O)cc12
composite z-score (Albumin (Bos taurus)): 0.567
composite Z-score [1]: 0.0324 (inactive)
composite z-score [2]: -0.076
composite z-score [3]: -0.13
composite z-score [4]: 0.336
composite z-score [5]: 0.813
composite z-score [6]: 0.268
composite z-score (Sam68 (KHDRBS1)): 1.33
composite z-score [7]: -0.822
composite z-score [8]: 0.6
composite z-score [9]: 0.156
composite z-score [10]: -0.0352
composite z-score [11]: 0.0378
composite z-score [12]: 0.75
composite z-score [13]: 0.593
composite z-score [14]: -0.187
z-score [15]: -0.844
composite z-score (Lefty1): -0.0354
composite z-score [16]: 0.671
z-score [17]: -0.851 (inactive)

COC(=O)[C@@]1(Cc2ccc(F)cc2)[C@H]2c3cc(C(=O)N4CCCC4)n(C[C@H](O)CO)c3C[C@H]2CN1C(=O)c1ccccc1
composite z-score (Albumin (Bos taurus)): 1.13
composite Z-score [1]: 0.133 (inactive)
composite z-score [2]: 0.591
composite z-score [3]: 0.678
composite z-score [4]: 0.844
composite z-score [5]: 2.88
composite z-score [6]: 1.23
composite z-score (Sam68 (KHDRBS1)): 0.208
composite z-score [7]: 0.0578
composite z-score [8]: 0.779
composite z-score [9]: 1.09
composite z-score [10]: 1.09
composite z-score [11]: -0.0554
composite z-score [12]: 1.01
composite z-score [13]: -0.266
composite z-score [14]: -0.157
z-score [15]: 0.226
composite z-score (Lefty1): -0.472
composite z-score [16]: 0.883
z-score [17]: 2.19 (inactive)

COCCCNC(=O)[C@]1(Cc2ccccc2CN=[N+]=[N-])N=C(c2ccc(OCCCO)cc2)O[C@@H]1c1ccccc1N=[N+]=[N-]
composite z-score (Albumin (Bos taurus)): 0.835
composite Z-score [1]: -0.217 (inactive)
composite z-score [2]: 0.805
composite z-score [3]: 0.188
composite z-score [4]: 0.525
composite z-score [5]: 2.24
composite z-score [6]: 0.152
composite z-score (Sam68 (KHDRBS1)): 1.34
composite z-score [7]: -0.992
composite z-score [8]: 1.05
composite z-score [9]: 2.6
composite z-score [10]: 1.2
composite z-score [11]: 0.641
composite z-score [12]: 0.927
composite z-score [13]: 0.564
composite z-score [14]: 0.854
z-score [15]: 0.398
composite z-score (Lefty1): -0.108
composite z-score [16]: 1.2
z-score [17]: -6.03 (inactive)

COc1ccc([Si](C)(C)[C@H]2[C@H](CC(=O)N(CCO)Cc3ccccc3)O[C@@]3(C(=O)N(Cc4cccc(N5CCCCC5=O)c4)c4ccccc43)[C@@H]2C)cc1
composite z-score (Albumin (Bos taurus)): 0.124
composite Z-score [1]: 1.12 (inactive)
composite z-score [2]: 0.401
composite z-score [3]: -0.131
composite z-score [4]: 0.235
composite z-score [5]: 0.681
composite z-score [6]: 0.825
composite z-score (Sam68 (KHDRBS1)): 0.732
composite z-score [7]: 0.877
composite z-score [8]: 0.72
composite z-score [9]: 1.13
composite z-score [10]: 0.694
composite z-score [11]: 0.18
composite z-score [12]: 0.267
composite z-score [13]: 0.724
composite z-score [14]: 1.23
z-score [15]: -0.153
composite z-score (Lefty1): 0.931
composite z-score [16]: 0.311
z-score [17]: -1.55 (inactive)

O=C(N1CCOCC1)[C@]1(CCS(=O)(=O)c2ccccc2)N=C(c2ccc(OCCCO)cc2)O[C@@H]1c1ccccc1
composite z-score (Albumin (Bos taurus)): 1.03
composite Z-score [1]: 1.35 (inactive)
composite z-score [2]: 0.149
composite z-score [3]: -0.0256
composite z-score [4]: 0.441
composite z-score [5]: 2.86
composite z-score [6]: 0.473
composite z-score (Sam68 (KHDRBS1)): 1.31
composite z-score [7]: -0.62
composite z-score [8]: 1.21
composite z-score [9]: 2.94
composite z-score [10]: 1.23
composite z-score [11]: 0.99
composite z-score [12]: 0.996
composite z-score [13]: 1.25
composite z-score [14]: 0.23
z-score [15]: 1.1
composite z-score (Lefty1): -0.588
composite z-score [16]: 1.29
z-score [17]: -1.55 (inactive)

COC(=O)C(CC#Cc1ccc2c(c1)[C@]1(C(=O)N2)[C@H](c2ccc(OCCO)cc2)N2[C@H](c3ccccc3)[C@H](c3ccccc3)OC(=O)[C@H]2[C@@H]1C(N)=O)C(=O)OC
composite z-score (Albumin (Bos taurus)): 0.734
composite Z-score [1]: -0.0003 (inactive)
composite z-score [2]: -0.209
composite z-score [3]: -0.136
composite z-score [4]: 0.389
composite z-score [5]: 2.2
composite z-score [6]: 0.431
composite z-score (Sam68 (KHDRBS1)): 1.06
composite z-score [7]: -0.907
composite z-score [8]: 1.14
composite z-score [9]: 2.32
composite z-score [10]: 1.21
composite z-score [11]: 0.307
composite z-score [12]: 0.858
composite z-score [13]: 0.0592
composite z-score [14]: -0.379
z-score [15]: -0.616
composite z-score (Lefty1): -0.269
composite z-score [16]: 0.397
z-score [17]: -1.38 (inactive)

CC(C)(C)OC(=O)CC[C@]1(C(=O)N2CCOCC2)COC(c2ccc(OCCCO)cc2)=N1
composite z-score (Albumin (Bos taurus)): 0.947
composite Z-score [1]: -0.124 (inactive)
composite z-score [2]: -0.0387
composite z-score [3]: -0.129
composite z-score [4]: 0.853
composite z-score [5]: 2.85
composite z-score [6]: -0.494
composite z-score (Sam68 (KHDRBS1)): 0.836
composite z-score [7]: -1.17
composite z-score [8]: 0.0647
composite z-score [9]: 2.44
composite z-score [10]: 0.882
composite z-score [11]: 0.427
composite z-score [12]: 0.507
composite z-score [13]: -0.0198
composite z-score [14]: -0.225
z-score [15]: 1.62
composite z-score (Lefty1): -0.692
composite z-score [16]: 0.672
z-score [17]: -1.06 (inactive)

COc1ccc([Si](C)(C)[C@@H]2[C@@H](CC(=O)N3CCC[C@H]3CO)O[C@]3(C(=O)N(Cc4cccc(N5C(=O)c6cccc7cccc5c67)c4)c4ccccc43)[C@H]2C)cc1
composite z-score (Albumin (Bos taurus)): 0.601
composite Z-score [1]: 0.681 (inactive)
composite z-score [2]: -0.0701
composite z-score [3]: -0.166
composite z-score [4]: 0.394
composite z-score [5]: 0.386
composite z-score [6]: 0.104
composite z-score (Sam68 (KHDRBS1)): 0.905
composite z-score [7]: 0.568
composite z-score [8]: 1.13
composite z-score [9]: 1.2
composite z-score [10]: 1.03
composite z-score [11]: 0.948
composite z-score [12]: 0.584
composite z-score [13]: 1.16
composite z-score [14]: 1.43
z-score [15]: -0.0137
composite z-score (Lefty1): 0.839
composite z-score [16]: 1.21
z-score [17]: -0.0921 (inactive)
